Screens as filed in PubChem BioAssay.
Shown are actives, neighbours in structure and some others; about 7.5% of the full set was active somewhere.
Vaccinia mCherry: inhibitors of vaccinia virus infection (mCherry reporter signal); 0.63% of 310,000 active; AID 720579; Potency, µM (series often up to 36.5 µM), without a hit: at the highest dose activity change, negative = inhibition, actives largely listed as inhibitors; Vaccinia virus mCherry reporter infection, fluorescence; calls by dose curve; tested in A549 cells; note: potency is the fitted concentration of half-maximal effect; nearly all actives have a fitted effect of over 35% in size
FBPA Giardia inh: blocks Giardia fructose-bisphosphate aldolase activity | A8B2U2 | 0.71% of 290,000 active | purified Giardia FBPA | Potency, µM (doses to about 59.6 µM), inactives show at the top dose activity, negative = inhibition, hits mostly inhibitors; note: potency is the fitted concentration of half-maximal effect; nearly all actives have a fitted effect of over 55% in size
Target sequence (A8B2U2 whole entry, looked up): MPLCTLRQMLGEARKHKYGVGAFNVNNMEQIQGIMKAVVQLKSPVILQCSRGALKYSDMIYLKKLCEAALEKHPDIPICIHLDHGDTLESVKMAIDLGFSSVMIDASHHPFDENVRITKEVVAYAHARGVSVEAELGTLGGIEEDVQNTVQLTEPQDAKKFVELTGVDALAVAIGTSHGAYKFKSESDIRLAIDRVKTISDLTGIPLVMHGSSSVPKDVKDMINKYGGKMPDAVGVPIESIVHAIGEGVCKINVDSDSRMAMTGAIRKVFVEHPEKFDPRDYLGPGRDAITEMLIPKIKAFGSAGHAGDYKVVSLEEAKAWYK
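Giardia FBPA (40 nM reagent) was preincubated 10 min at RT with compound (up to 57.5 uM final), then substrate plus GAPDH/TPI/NAD/arsenate coupling system with diaphorase/resazurin was added; resorufin fluorescence (525/598 nm) was read after 20 min.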
HCMV inh: blocks human cytomegalovirus replication. activity change, negative = inhibition, % at 57.5 µM. 4.5% of 410,000 active. HFF cells, HCMV-luciferase reporter, 72 h; active compounds read low. AID 1259415; in the data active = activity change below about -60%; inconclusive = no clear call, values can overlap the other calls; inactive = above about -39%
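Compounds were evaluated in HFFs infected with an HCMV luciferase reporter virus (MOI 1 PFU/cell). Luciferase in lysates collected 72 h post infection served as the replication measure.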
FMDV inh: foot and mouth disease virus antiviral activity; FMDV antiviral cell-based qHTS; Potency, µM (titrated, usually from 57.9 µM), for inactives: top-dose activity change, negative = inhibition, hits mostly inhibitors; 1.2% of 410,000 active; calls by dose curve; tested in HEK293T cells; note: read-out not given here; potency is the fitted concentration of half-maximal effect; nearly all actives have a fitted effect of over 45% in size
HCV inhibitor: inhibitors of hepatitis C virus infection. Potency, µM (titrated, usually from 41.8 µM), for inactives: at the highest dose activity change, negative = inhibition, most hits filed as inhibitors. Huh7.5.1 HCVcc-Cre infection, luciferase reporter, 44 h. AID 651820. 3.4% of 340,000 active; note: potency is the fitted concentration of half-maximal effect
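HCVcc-Cre virus at an moi near 0.5 was added right after compound to cells cultured 4 h from seeding (1,000 cells/well). Luciferase activity was determined 44 h later, 15 min after substrate addition at RT.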
VACV Venus inh: vaccinia inhibition (Venus reporter); Vaccinia virus Venus reporter expression, fluorescence; Potency, µM (top dose mostly 36.5 µM), for inactives: top-dose activity change, negative = inhibition, usual class: inhibitors; 0.46% of 330,000 active; AID 720580; calls by dose curve; tested in A549 cells; note: potency is the fitted concentration of half-maximal effect; nearly all actives have a fitted effect of over 30% in size
Numbers without * were called inactive. Unless noted, calls come from the whole dose curve; as a rule, active = well fitted curve in the direction sought with a large enough effect; inconclusive = small, poorly fitted or top-dose-only effect, or another doubt; inactive = no such curve, though single readings can be large; an effect the other way counts as inactive or inconclusive. % is set by controls: 0 for no effect and ±100 for the full control effect.

How did COc1cccc(-c2cc(C(=O)Nc3c(C)nn(Cc4ccccc4)c3C)no2)c1 do in these assays?
FBPA Giardia inh: -4%; HCMV inh: inconclusive; FMDV inh: -14%; HCV inhibitor: 10µM*

How did Oc1ccc(/C=N/NC(=S)Nc2cccnc2)c(O)c1O do in these assays?
Vaccinia mCherry: inactive; FBPA Giardia inh: 7.1µM*; HCMV inh: -25; FMDV inh: inconclusive; HCV inhibitor: -15%; VACV Venus inh: 14%

How did CN1CCC(N2CCN(C3CN(Cc4ccccc4)S(=O)(=O)C3)CC2)CC1 (stereo not given) do in these assays?
Vaccinia mCherry: 28%; HCMV inh: -22; FMDV inh: -9%; VACV Venus inh: 5%

What do the screens show for `COc1ccc(CCNS(=O)(=O)c2ccc3c(c2)NC(=O)C(C)S3)cc1OC` (stereo not given)?
Vaccinia mCherry: -13%; FBPA Giardia inh: 5%; HCMV inh: -20; FMDV inh: -16%; HCV inhibitor: 25µM*; VACV Venus inh: -5%

Results for O=[N+]([O-])c1ccc(NN=Cc2cccc(O)c2)nc1 ?
Vaccinia mCherry: inconclusive; HCMV inh: 40; FMDV inh: 32%; HCV inhibitor: inconclusive; VACV Venus inh: -9%

How did CC(C)[C@@H](N)C(=O)O do in these assays?
FBPA Giardia inh: -7%

Results for COc1ccc([C@H]2Cc3cc(O)cc(O)c3C(=O)O2)cc1O ?
Vaccinia mCherry: -1%; HCMV inh: -102*; FMDV inh: -3%; HCV inhibitor: 13%; VACV Venus inh: -17%

Results for COCCCNc1ccn2nc(-c3ccccc3)cc2n1 ?
Vaccinia mCherry: inactive; HCMV inh: 57; FMDV inh: -42%; VACV Venus inh: -2%

How did COc1ccc(C2=NCC(C)n3c2c2ccc(OC)cc2[n+]3[O-])cc1 (stereo not given) do in these assays?
HCMV inh: 33

Results for Cc1ccc(C(=O)NNC(=O)c2cc(C)nc3ccccc23)cc1 ?
Vaccinia mCherry: -7%; HCMV inh: -10; FMDV inh: -4%; HCV inhibitor: -5%; VACV Venus inh: 7%

How did O=C(Oc1ccc2c(-c3ccccc3)cc(=O)oc2c1)c1cccs1 do in these assays?
Vaccinia mCherry: inactive; FBPA Giardia inh: 4%; HCMV inh: -67*; FMDV inh: 2%; HCV inhibitor: 8%; VACV Venus inh: -18%

What do the screens show for `COc1ccc(-c2cn3c(C)c(C(=O)Nc4cccc(C)n4)sc3n2)cc1`?
Vaccinia mCherry: -18%; FBPA Giardia inh: -21%; HCMV inh: inconclusive; FMDV inh: -15%; HCV inhibitor: inconclusive; VACV Venus inh: -6%

What do the screens show for `COc1ccccc1OCC(=O)c1[nH]c(C)c(C(C)=O)c1C`?
Vaccinia mCherry: -15%; FBPA Giardia inh: -6%; HCMV inh: -31; FMDV inh: 20µM*; HCV inhibitor: inconclusive; VACV Venus inh: inconclusive

Results for CN(C)S(=O)(=O)N1CCC(Oc2ccc(C(=O)NC3Cc4ccccc4C3)cc2)CC1 ?
FBPA Giardia inh: -3%; HCMV inh: -81*; FMDV inh: inconclusive; HCV inhibitor: 3.5µM*

How did O=C(Nc1ccc(C(=O)O)cc1)Nc1ccc([N+](=O)[O-])cc1 do in these assays?
Vaccinia mCherry: inactive; FBPA Giardia inh: -8%; HCMV inh: 14; FMDV inh: -6%; HCV inhibitor: -7%; VACV Venus inh: -2%

What do the screens show for `CCOC(=O)CCNC(=O)C1=CN2CCN(Cc3c(C)noc3C)C(=O)N=C2O1`?
HCMV inh: -4

Results for COc1cccc(-c2nc(CS(=O)(=O)CC(=O)Nc3ccc(C(C)=O)cc3)c(C)o2)c1 ?
HCMV inh: 10; FMDV inh: -18%; HCV inhibitor: 11µM*

Results for COc1cccc(C(=O)/C=C/Nc2cc(C)ccc2O)c1 ?
FBPA Giardia inh: -13%; HCMV inh: -79*; FMDV inh: 20%; HCV inhibitor: 2.2µM*

How did C[C@@H]1CN([C@@H](C)CO)C(=O)CCCn2nncc2CO[C@H]1CN(C)C(=O)Nc1ccc(N2CCN(C)CC2)cc1 do in these assays?
HCMV inh: -15

How did CCOC(=O)c1cccc(NC(=O)CC2C(=O)N(c3ccc(C)cc3)C(=O)N2Cc2cccc(OC)c2)c1 (stereo not given) do in these assays?
Vaccinia mCherry: -6%; HCMV inh: -6; FMDV inh: -14%; VACV Venus inh: -4%

Results for NS(=O)(=O)c1ccc(NC(=O)CN2CCN(S(=O)(=O)c3cccs3)CC2)cc1 ?
Vaccinia mCherry: -10%; HCMV inh: -9; FMDV inh: -17%; HCV inhibitor: 14%; VACV Venus inh: -5%

What do the screens show for `COc1cccc(CNC(=O)CCCSc2ccccc2)c1`?
Vaccinia mCherry: inactive; FBPA Giardia inh: 3%; HCMV inh: 20; FMDV inh: 47%; HCV inhibitor: inconclusive; VACV Venus inh: -10%

Results for O=C(Nc1ccc(Cn2cccn2)cc1)c1ccc(COc2cccc(Br)c2)cc1 ?
Vaccinia mCherry: inconclusive; FBPA Giardia inh: -3%; HCMV inh: 59; FMDV inh: -21%; HCV inhibitor: 10µM*; VACV Venus inh: inconclusive

How did Clc1ccc(-n2ncc3c(NCCCn4ccnc4)ncnc32)cc1 do in these assays?
FBPA Giardia inh: -1%; HCMV inh: 41; FMDV inh: 31%; HCV inhibitor: 11µM*

How did CC(C)(C)c1cc(NC(=O)CCSc2nnc3ccccn23)cc(C(C)(C)C)c1 do in these assays?
HCMV inh: -30; FMDV inh: -17%; HCV inhibitor: 4µM*

What do the screens show for `CC(=O)N1CCN(c2ccc(OCC3CO[C@@](Cn4ccnc4)(c4ccc(Cl)cc4Cl)O3)cc2)CC1` (stereo not given in full)?
Vaccinia mCherry: inconclusive; FBPA Giardia inh: 12%; FMDV inh: 25µM*; VACV Venus inh: inconclusive

Results for COc1cc(OC)cc(-c2nnc(SCC(=O)N(Cc3ccccc3)C(C)(C)C)o2)c1 ?
Vaccinia mCherry: inconclusive; FBPA Giardia inh: 2%; HCMV inh: -71*; FMDV inh: -6%; HCV inhibitor: -29%; VACV Venus inh: -28%

How did CC(C)N1CCN(c2ccc(OC[C@H]3CO[C@](Cn4cncn4)(c4ccc(Cl)cc4Cl)O3)cc2)CC1 do in these assays?
Vaccinia mCherry: -7%; HCMV inh: -99*; FMDV inh: -22%; HCV inhibitor: inconclusive; VACV Venus inh: -28%

How did O=C(CSc1nc2ccccc2c(=O)n1CCCN1CCOCC1)Nc1ccc(F)c(Cl)c1 do in these assays?
HCMV inh: -18; FMDV inh: inconclusive; HCV inhibitor: 1.8µM*
